NS1 inh: influenza NS1 inhibition; Potency, µM (top dose mostly 46.1 µM), without a hit: at the highest dose activity, positive = more growth; 270,000 compounds, 0.4% hits; AID 2326; also: potency is read from the fitted curve at half-maximal effect; actives are rising curves; nearly all actives have a fitted effect of over 50% in size
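Read-out: OD600 growth recovery of NS1-expressing budding yeast. Cells grown overnight at 30C in -URA glucose medium, washed, resuspended and diluted 1:100 in 2% galactose assay medium, pH 6.0. Same strain lacking NS1 served as positive control.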
AMA1 RON2 block: AMA1-RON2 (P. falciparum) interaction inhibition; AlphaScreen AMA1-biotinylated RON2 peptide binding; Potency, µM (doses to about 58.2 µM), for inactives: at the highest dose activity change, negative = inhibition, actives largely listed as inhibitors; 360,000 compounds, 0.2% hits; active = well fitted inhibition curve with a large enough effect; inconclusive = small, poorly fitted or top-dose-only effect; inactive = no such curve, though single readings can be large or run the other way;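 also: potency is read from the fitted curve at half-maximal effect; 0% = vehicle wells and -100% = peptide control; nearly all actives have a fitted effect of over 45% in size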
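AMA1 (3D7) with his tag at 25 nM final met compounds first, then biotinylated RON2 peptide at 25 nM; detection used donor plus acceptor beads, 10 µg/mL apiece, read by AlphaScreen after 30 min at room temperature.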
SARS PLP yeast: blocks SARS-CoV papain-like protease in a yeast assay; 330,000 compounds, 0.19% hits; AID 485353; Potency, µM (top dose mostly 32.9 µM), without a hit: at the top dose activity, positive = growth rescue, most hits filed as activators; S. cerevisiae expressing SARS-CoV PLpro, growth rescue; also: potency is read from the fitted curve at half-maximal effect; 0% is about no effect; nearly all actives have a fitted effect of over 55% in size
Flu NS1 inh: validation of influenza NS1 protein function inhibitors; influenza NS1 function cell assay, 15-point titration; AID 492980; 1,400 tested, under 10 active; activity change, negative = inhibition, % at 32.9 µM; shares compounds with NS1 inh; also: 0% is about no effect
PR8 titer: influenza NS1 inhibitors: inhibition of influenza A/PR/8/34 replication; MDCK infected influenza A/PR/8/34, virus titer TCID50; stronger effect = lower value; virus titer (log TCID50), log10 TCID50 at 5 µM; shares compounds with NS1 inh; 95 compounds, 30% hits; AID 504647; call rule not given here
Active calls of the source: *; [ ] = dose if it differs, or a comment. An excerpt weighted towards active compounds, which were near 0.65% of everything screened. Unless noted, calls follow the shape of the full dose curve.

`CCCc1cc(=O)oc2cc(OCC(=O)N3CCC(C(=O)O)(c4ccccc4)CC3)ccc12` gave NS1 inh 11µM*, AMA1 RON2 block -7%, SARS PLP yeast 0% and Flu NS1 inh inconclusive.
Screening O=C(Cn1cnc([N+](=O)[O-])n1)N/N=C/c1ccc(O)cc1O returned AMA1 RON2 block 0% and SARS PLP yeast 21%.
`Cc1ccc(-c2nc3ccccc3c(=O)n2-c2cccc(C)n2)cc1` gave NS1 inh -2%, AMA1 RON2 block 14% and SARS PLP yeast -2%.
OCc1ccnc2c(O)cccc12 was read as NS1 inh 8.9µM*, AMA1 RON2 block 11µM*, SARS PLP yeast 13% and Flu NS1 inh -36.
Screening O=C(NCc1cn2ccccc2n1)C1CCC(=O)N(Cc2ccccc2F)C1 (configuration not stated) returned NS1 inh 14%, AMA1 RON2 block 6% and SARS PLP yeast 0%.
For O=C(c1ccc(F)cc1)N1CCN(c2ccc([N+](=O)[O-])c(N3CCCCC3)c2)CC1 the results were NS1 inh -17%, AMA1 RON2 block inconclusive and SARS PLP yeast -1%.
Screening Cn1c(SCCOc2ccccc2Cl)nnc1-c1cccs1 returned NS1 inh inconclusive, AMA1 RON2 block -8%, SARS PLP yeast -47% and Flu NS1 inh inconclusive.
`CCOC(=O)CCCCC(=O)c1[nH]c(=O)[nH]c1C[n+]1ccccc1` gave SARS PLP yeast 1%.
Screening COc1ccc(C(c2c(NC(=O)c3ccccc3)sc(C)c2C)N2CCN(CCO)CC2)cc1 (configuration not stated) returned NS1 inh inconclusive, AMA1 RON2 block -1%, SARS PLP yeast 10% and Flu NS1 inh -18.
O=[N+]([O-])c1cc(/C=N\Nc2nc(-c3ccccc3)cs2)ccc1O was read as AMA1 RON2 block 15% and SARS PLP yeast 1%.
Screening Cc1ccc(-n2cnc3c(=O)[nH]cnc32)cc1 returned AMA1 RON2 block -8%.
For Cc1cnc(N=Nc2ccccc2)[nH]1 the results were AMA1 RON2 block 4%.
`COCCN=c1scc(-c2ccc3c(c2)NC(=O)CO3)n1/N=C(\C)c1ccc(O)cc1` gave NS1 inh 10%, AMA1 RON2 block 4% and SARS PLP yeast 1%.
Cc1c(NC(=O)C(C)OC(=O)c2cc(-c3cccc4ccccc34)nc3ccccc23)c(=O)n(-c2ccccc2)n1C (configuration not stated) was read as NS1 inh 11µM*, AMA1 RON2 block -4%, SARS PLP yeast 15% and Flu NS1 inh 7.
`CC(OC(=O)c1cccc(S(=O)(=O)N2CCN(C)CC2)c1)C(=O)Nc1ccc(C(N)=O)cc1` (configuration not stated) gave AMA1 RON2 block -1%[11.6 µM] and SARS PLP yeast -2%.
Screening COc1ccc(/C=N/NC(=O)CCc2c(C)n[nH]c2C)cc1OC returned NS1 inh 5.6µM*, AMA1 RON2 block 0%, SARS PLP yeast 14% and Flu NS1 inh 19.
`CCOC(=O)C1=C(COC(=O)/C=C/c2cccc(OC)c2OC)NC(=O)NC1C` (configuration not stated) gave NS1 inh 10%, AMA1 RON2 block -4% and SARS PLP yeast -4%.
CC(C)C(=O)Nc1ccc(N2CCOCC2)c(S(=O)(=O)Nc2ccccc2Cl)c1 was read as AMA1 RON2 block -2% and SARS PLP yeast 1%.
For CC(C)Oc1ccc(/C(O)=C2/C(=O)C(=O)N(CCCN3CCOCC3)C2c2ccncc2)cc1 (configuration not stated) the results were NS1 inh 15%.
Screening COc1ccc2c(c1)c(CC(=O)Nc1cc(C)ccc1C)c(C)n2C(=O)c1ccc(Cl)cc1 returned NS1 inh inconclusive, AMA1 RON2 block -16%, SARS PLP yeast 8% and Flu NS1 inh -6.
CCN1C(=O)S/C(=C\c2ccc(N3CCOCC3)cc2C)C1=O was read as NS1 inh -6%, AMA1 RON2 block 6% and SARS PLP yeast -12%.
Screening COC(=O)Cn1c(CN2CCC(Cc3ccccc3)CC2)nc2c1c(=O)n(C)c(=O)n2C returned NS1 inh inconclusive, AMA1 RON2 block 13%, SARS PLP yeast 11% and Flu NS1 inh -34.
For CCCC(CCC)C(=O)OC1C[C@H]2CC[C@@H](C1)[N+]2(C)C (some centres not stated) the results were NS1 inh inconclusive, AMA1 RON2 block -8%, SARS PLP yeast 0% and Flu NS1 inh 12.

Source: PubChem (National Center for Advancing Translational Sciences (NCATS))
